Test results published in PubChem BioAssay AID2284174 (EPA ToxCast).
Results filed as inconclusive are left out. Activity calls are given as the source filed them. Rule for the calls: active = hit-call score of the fitted dose curve at least 0.9, where 1 is the maximum; inconclusive = response in the unintended direction; inactive = score below 0.9.

Molecular target: rat SKCa (Non-Selective), Kcnn1 (gene 54261) (UniProt P70606)
Assay: ERF_FR_IC_rKCNN1: Eurofins (ERF) Potassium Ion Channel [125I] Apamin Binding LeadHunter Assay for rat SKCa (Non-Selective)
Description: ERF_FR_IC_rKCNN1 is a biochemical, single-readout assay that uses extracted gene-proteins in a cell-free assay. Measurements were taken 1 hour after chemical dosing in a 96-well plate. See SKCa (Non-Selective) Rat Potassium Ion Channel [125I] Apamin Binding Assay, Cerep.ERF_FR_IC_rKCNN1 is an assay component calculated from the ERF_FR_IC_rKCNN1 assay. It is designed to measure radioligand binding using a type of binding reporter as detected by scintillation counting with radiometry technology.Data from the assay component ERF_FR_IC_rKCNN1 was analyzed at the assay endpoint, ERF_FR_IC_rKCNN1, in the positive analysis fitting direction relative to DMSO as the negative control and baseline of activity. Using a type of binding reporter, loss-of-signal activity can be used to understand changes in binding as they relate to gene Kcnn1. To generalize the intended target to other relatable targets, this assay endpoint is annotated to the ion channel intended target family, where the subfamily is voltage gated (Potassium).
This assay measures binding of [125I]apamin to small conductance calcium-activated potassium channel sites [SKCa]. […] Membranes are filtered and washed 3 times and the filters are counted to determine [125I]apamin specifically bound. […]

Chain of rat SKCa (Non-Selective), Kcnn1 (gene 54261) (P70606 whole entry, looked up): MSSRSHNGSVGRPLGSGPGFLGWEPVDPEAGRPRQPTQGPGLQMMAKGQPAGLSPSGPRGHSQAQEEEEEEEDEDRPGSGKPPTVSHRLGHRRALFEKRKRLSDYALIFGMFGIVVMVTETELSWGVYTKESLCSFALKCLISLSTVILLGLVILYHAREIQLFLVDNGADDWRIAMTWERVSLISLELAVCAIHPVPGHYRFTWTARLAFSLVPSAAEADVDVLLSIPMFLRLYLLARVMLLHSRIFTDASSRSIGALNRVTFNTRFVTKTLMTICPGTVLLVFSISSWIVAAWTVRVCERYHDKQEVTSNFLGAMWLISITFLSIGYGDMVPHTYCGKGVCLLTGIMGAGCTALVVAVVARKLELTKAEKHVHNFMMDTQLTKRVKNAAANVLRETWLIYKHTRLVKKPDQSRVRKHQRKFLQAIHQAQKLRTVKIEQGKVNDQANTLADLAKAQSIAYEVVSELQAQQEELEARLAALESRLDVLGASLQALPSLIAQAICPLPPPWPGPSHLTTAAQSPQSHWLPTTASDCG

Question: With CCCCC[C@H](O)CC(=O)CCc1ccc(O)c(OC)c1 as the molecule, how does the outcome read?
Answer: inactive
